HPGD inh – inhibitors of human 15-hydroxyprostaglandin dehydrogenase (HPGD); purified HPGD, NADH fluorescence kinetic, PGE2 substrate; P15428; AID 894; actives 4.3% (n = 150,000); Potency, µM, actives largely listed as inhibitors; active means well fitted inhibition curve with a large enough effect, not every such curve was filed as active; inconclusive means small, poorly fitted or top-dose-only effect, or another doubt; inactive means no such curve, though single readings can be large or run the other way
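20 nM HPGD preincubated 15 min at room temperature with compound in 50 mM Tris-HCl pH 8, 0.01% Tween 20. Started with 1 mM NAD+ and 30 uM prostaglandin E2; NADH fluorescence (360/450 nm) read 5 times over 30-s intervals, last minus first.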
Tau fibril ThT – inhibitors of human tau fibril formation, thioflavin T binding; recombinant tau K18 P301L, heparin-induced fibrillization, ThT fluorescence; Potency, µM (highest dose often 57.4 µM), most hits filed as inhibitors; actives 2.1% (n = 270,000); further: nearly all actives have a fitted effect of over 55% in size
Target sequence (P10636 561-689 P618L limits assumed): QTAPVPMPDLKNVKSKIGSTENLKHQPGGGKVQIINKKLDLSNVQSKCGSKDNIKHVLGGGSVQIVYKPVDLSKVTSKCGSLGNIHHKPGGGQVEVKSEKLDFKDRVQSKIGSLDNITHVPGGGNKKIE
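In this qHTS, human K18 P301L tau is incubated with compound and heparin for 6 hr at 37 C, and Thioflavin T fluorescence then reports fibril load.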
ALDH1A1 inh – blocks purified human ALDH1A1 activity; Purified ALDH1A1, NADH fluorescence, propionaldehyde substrate; Potency, µM (doses to about 75.3 µM), usual class: inhibitors; actives 7.3% (n = 220,000); active means well fitted inhibition curve with a large enough effect, not every such curve was filed as active; inconclusive means small, poorly fitted or top-dose-only effect, or another doubt; inactive means no such curve, though single readings can be large or run the other way
Target sequence (P00352 whole entry, looked up): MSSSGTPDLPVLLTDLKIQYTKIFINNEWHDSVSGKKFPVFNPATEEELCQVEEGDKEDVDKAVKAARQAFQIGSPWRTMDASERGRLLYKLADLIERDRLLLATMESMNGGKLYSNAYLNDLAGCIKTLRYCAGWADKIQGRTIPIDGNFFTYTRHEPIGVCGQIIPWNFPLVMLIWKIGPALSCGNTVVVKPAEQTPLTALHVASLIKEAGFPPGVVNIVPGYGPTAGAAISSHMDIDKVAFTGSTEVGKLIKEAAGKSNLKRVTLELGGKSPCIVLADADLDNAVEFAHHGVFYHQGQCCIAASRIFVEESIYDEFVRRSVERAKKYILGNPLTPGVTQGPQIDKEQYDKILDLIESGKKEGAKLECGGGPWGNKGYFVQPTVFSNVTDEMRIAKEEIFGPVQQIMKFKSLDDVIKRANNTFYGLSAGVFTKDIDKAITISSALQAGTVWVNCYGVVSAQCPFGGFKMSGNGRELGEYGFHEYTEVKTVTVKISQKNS
KDM4E inh – inhibitors of human JMJD2E histone demethylase; B2RXH2; Potency, µM (highest dose often 57.1 µM), most hits filed as inhibitors; JMJD2E catalytic domain, FDH-coupled NADH fluorescence (FDH is formaldehyde dehydrogenase); actives 1.6% (n = 230,000); active means well fitted inhibition curve with a large enough effect, not every such curve was filed as active; inconclusive means small, poorly fitted or top-dose-only effect, or another doubt; inactive means no such curve, though single readings can be large or run the other way; further: nearly all actives have a fitted effect of over 50% in size
Tau FP inhib – tau fibrillization inhibition (FP) | K18 P301L tau heparin fibrillization, Alexa594 FP, 6 h | Potency, µM (series often up to 57.7 µM), most hits filed as inhibitors | actives 0.39% (n = 280,000) | AID 1468; further: nearly all actives have a fitted effect of over 55% in size
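Human K18 P301L fragment (15 uM unlabeled plus 0.24 uM Alexa 594-labeled) in 100 mM sodium acetate pH 7 with compound, aggregation induced by 20 uM heparin for 6 hr at 37 C. ThT (30 uM) added for 1 hr, then Alexa 594 FP read.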
Tau fluor cs – counter-screen for tau fibril formation inhibitors | tau K18 P301L (four-repeat tau fragment) Alexa594 fluorescence, heparin fibrillization | Potency, µM (top dose mostly 57.7 µM) | actives 0.93% (n = 280,000); further: nearly all actives have a fitted effect of over 55% in size
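Human K18 P301L tau (15 uM unlabeled plus 0.24 uM Alexa 594-labeled, final) in 100 mM sodium acetate pH 7 was mixed with compound and 20 uM heparin and incubated 6 hr at 37 C.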
A number is an active result; 0 = inactive; ? = inconclusive; - = no result shown; ! = not active in a repeat; [ ] = dose if it differs, or a comment. The list is not random: actives were taken first. Their share in the collection is about 9.9%. Unless noted, the call rests on the fitted dose curve; in most records, active means well fitted curve in the direction sought with a large enough effect; inconclusive means small, poorly fitted or top-dose-only effect, or another doubt; inactive means no such curve, though single readings can be large; an effect the other way counts as inactive or inconclusive.

SMILES	HPGD inh	Tau fibril ThT	ALDH1A1 inh	KDM4E inh	Tau FP inhib	Tau fluor cs
O=C(CSc1ccc(-c2ccco2)nn1)NCc1ccc(Cl)cc1	0	?	7.1µM	0	0	0
CCOc1ccc(-c2c(C)nn3c(C)c(C(=O)NCCc4ccccc4)cnc23)cc1OCC	-	0	-	-	0	0
CC1CCC2(CC1)NC(=O)N(Cc1cccc(C(F)(F)F)c1)C2=O (stereo unspecified)	-	0	0	0	0	0
NC(=O)c1cnn(Cc2ccc(Cl)cc2)c1N	0	0	0	0	0	0
COc1ccccc1NC(=O)CN1CCN(CC(=O)Nc2cc(NC(C)=O)ccc2OC)CC1	0	0	?	0	0	0
COc1ccc2c(c1)Cc1sc(NC(=O)c3cccc(C)c3)nc1-2	-	12.6µM	-	-	0	15.8µM[quencher]
COc1ccc(-n2cc(C(=O)c3ccccc3O)cn2)cc1	-	?	?	?	0	0
O=c1c(N=Nc2ccc(O)cc2)c(-c2ccccc2)[nH]n1-c1ccc([N+](=O)[O-])cc1	-	?	0	0	0	?
C=CCn1c(SCC(=O)NCC2CCCO2)nc2scc(-c3ccco3)c2c1=O (stereo unspecified)	0	?	25µM	0	0	0
COc1ccc(NS(=O)(=O)c2ccc3[nH]c4c(c3c2)CCCCC4)cc1	-	?	-	-	0	3.55µM[quencher]
Cc1cc(=O)[nH]c(SCCOc2ccc(OC(C)C)cc2)n1	17.8µM	0	?	0	0	0
CCCOC(=O)c1ccc(Oc2c(-c3ccc(OC)cc3O)n[nH]c2C)cc1	0	0	0	0	?	10µM[quencher]
CCCOc1ccc(C2c3c(oc4ccccc4c3=O)C(=O)N2c2nc(C)c(C(=O)OCC)s2)cc1 (stereo unspecified)	-	0	-	-	0	0
Cc1cc2oc(=O)cc(CSc3nc(N)cc(N)n3)c2cc1C(C)C	0	0	17.8µM	0	0	?
O=[N+]([O-])c1cc(Oc2cccnc2)cc([N+](=O)[O-])c1	0	0	0	0	0	0
O=C(Nc1ccc(Nc2ccccc2)cc1)Nc1ccccc1Cl	-	3.98µM	0	?	?	3.98µM[quencher]
Cc1cccc(CSCCNC(=O)CSCc2ccc([N+](=O)[O-])cc2)c1	0	0	?	0	0	0
O=C(c1ccccc1Br)N1CCN(c2ccc([N+](=O)[O-])c(N3CCOCC3)c2)CC1	-	?	7.9µM	0	0	0
Cc1ccc(C)n1-c1ccc(N2CCOCC2)c([N+](=O)[O-])c1	-	?	-	?	0	0
O=C(Nc1nnc(Cc2ccc(Cl)cc2)s1)C1CCCO1 (stereo unspecified)	-	0	14.1µM	0	0	0
O=C(Nc1ccccc1)Nc1cc(OCC(F)(F)F)cc(OCC(F)(F)F)c1	0	0	0	0	11.2µM	?
CC(/C=N/NC(=O)CSc1nc2ccccc2n1C)=C\c1ccco1	0	?	12.6µM	0	0	0
COc1ccc(N=c2ssnc2Cl)cc1	2.8µM	13µM	1.8µM	20µM	?	0
Cc1ccc(NC(=O)C(c2ccccc2)N(C)C)cc1Cl (stereo unspecified)	-	0	1.41µM	0	0	0
c1ccc2c(c1)CCC[C@@H]2C1=NCCN1	0	-	0	0	-	-
SMILES	HPGD inh	Tau fibril ThT	ALDH1A1 inh	KDM4E inh	Tau FP inhib	Tau fluor cs
COc1ccc(OC)c(NC(=O)Nc2cccc(OCc3cc(=O)n4cc(C)ccc4n3)c2)c1	-	?	-	-	?	13µM[quencher]
COc1cccc(NC(=S)N(CCc2c(C)[nH]c3ccccc23)Cc2cccs2)c1	0	0	0	0	0	8.9µM[quencher]
CCOC(=O)CCN1C(=O)[C@H]2[C@H]3[C@H](O)[C@H](O)C/C(=N/OC[C@@H](O)COCc4ccco4)[C@H]3CC[C@@H]2C1=O	-	0[11.5 µM]	0[13.5 µM]	-	0[11.6 µM]	0[11.6 µM]
COc1cccc(CN(C)C(=O)c2ccc3nccnc3c2)c1	28µM	0	0	0	0	0
CCOc1ccc(NC(=S)Nc2ccc(OCc3ccccc3)cc2)cc1	0	0	0	0	0	0
COC(=O)c1[nH]c(C)c(/C(O)=C2\C(=O)C(=O)N(CCCN3CCOCC3)C2c2ccccn2)c1C (stereo unspecified)	?	?	10µM	?	0	0
O=C(NCc1ccco1)c1sc2cc(F)ccc2c1Cl	25µM	?	0	0	0	0
Cc1ccc(O)c(NC(=O)COCc2cc(-c3ccco3)on2)c1	-	0	-	-	0	0
O=C(NCc1ccccn1)C1CN(S(=O)(=O)c2ccccc2)CCN1S(=O)(=O)c1ccccc1 (stereo unspecified)	-	0	0	0	0	0
Cc1sc2nc(CSCC(=O)Nc3ccc(N4CCOCC4)cc3)[nH]c(=O)c2c1C	-	?	11µM	0	?	0
COc1ccc(C(=O)N2CCC3(CCCN(C(=O)Nc4cccc(F)c4)C3)CC2)cc1	0	-	0	-	-	-
CCc1ccc(OC(C)c2nc(-c3ccc(-n4cccc4)cc3)no2)cc1 (stereo unspecified)	-	?	-	-	0	0
C=C(C(C)=O)C(O)c1ccco1 (stereo unspecified)	0	28µM	?	?	?	0
Oc1ccc(N=Cc2ccc(-c3cccs3)s2)cc1	?	7.94µM	?	?	14.1µM	?
Cc1nn(-c2ccccc2)c(Cl)c1/C=C1\SC(=S)NC1=O	16µM	?	?	0	0	0
Cc1cccc(C)c1OCCCCCNCCO	0	0	20µM	0	0	0
CCC1=C2CC[C@H]3C(=O)N(c4ccccc4)C(=O)[C@H]3[C@H]2[C@@]2(Cc3ccccc3)C(=O)N(CC(=O)OC)C(=O)N2C1=O	0	0	0	0	0	0
COc1ccccc1NC(=O)c1cc2c(n(-c3ccc(C)cc3)c1=O)CC(C)(C)CC2=O	-	?	-	-	0	?
O=S1(=O)CC(NCc2ccccc2)C(Nc2ccccc2)C1 (stereo unspecified)	0	0	0	0	0	0
CC(C)(C)OC(=O)NCCc1nnc(S(=O)(=O)Cc2ccc(Cl)cc2Cl)o1	2.5µM	?	2.8µM	0	0	0
CNc1ccc(Br)cc(C(=O)/C=C/c2cccc(Cl)c2Cl)c1=O	-	7.08µM	?	0	?	?
COC(=O)C(C(=O)OC)[C@@H]1O[C@@]23COC=C[C@]2(C)[C@H]3c2ccccc21	0	0	0	0	0	0
O=S(=O)(Nc1nc(CN2CCOCC2)nc2sc3c(c12)CCCC3)c1cc(F)ccc1F	0	0	14µM	?	0	0
O=C1c2ccccc2C(=O)c2c1ccc(C(=O)N1CCCCC1)c2NCCO	?	0	0	0	0	0
Cc1cc(C)nc(SCCN2CCOCC2)n1	0	0	0	0	0	0
CCN(CCNC(=O)Nc1ccc(Cl)cc1)c1ccccc1	0	?	0	0	0	15.8µM[quencher]
CCC(=O)Nc1sc2c(c1C#N)CCC2	-	0	0	0	0	0
CC(NC(=O)c1cc(F)c(F)cc1Cl)c1ccncc1 (stereo unspecified)	-	0	0	0	0	0

Bioassay records deposited in PubChem BioAssay by National Center for Advancing Translational Sciences (NCATS).
